Bioassay records as filed in PubChem BioAssay.
Rows were chosen to be rich in hits. Some 2.4% of all compounds tested hit in one or more screens of this group.
POLH inh = qHTS for Inhibitors of Polymerase Eta | recombinant Pol eta, fluorescent DNA replication assay | actives 1.2% (n = 390,000) | DNA polymerase eta (Homo sapiens), Q9Y253 | Potency, µM (highest dose often 114 µM), for the others: at the top dose activity change, negative = inhibition, actives largely listed as inhibitors; note: % is set by controls: 0 for no effect and ±100 for the full control effect
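Fluorescent replication assay: 50 nM final substrate added after a 15 min room-temperature compound preincubation with 10 nM enzyme. Signal taken at 0 min and again at 10 min.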
Pol beta inh = qHTS Assay for Inhibitors of DNA Polymerase Beta; P06746; Pol beta primer extension/strand displacement, fluorescence kinetic; Potency, µM (highest dose often 114 µM), without a hit: at the highest dose activity change, negative = inhibition, actives largely listed as inhibitors; actives 1.3% (n = 340,000); AID 485314, 2010; note: % is set by controls: 0 for no effect and ±100 for the full control effect
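Human Pol beta at 10 nM; strand-displacement substrate 50 nM final. Compound exposure 15 min at room temperature before start, reaction 10 min at room temperature.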
POLK inh = qHTS for Inhibitors of Polymerase Kappa | DNA polymerase kappa (Homo sapiens), Q9UBT6 | purified Pol kappa, fluorescent DNA synthesis assay, 10 min | Potency, µM (top dose mostly 107 µM), without a hit: at the top dose activity, negative = inhibition, most hits filed as inhibitors | actives 0.53% (n = 400,000) | AID 588579, 2011; note: % is set by controls: 0 for no effect and ±100 for the full control effect
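Readout: fluorescence, taken kinetically at 0 and 10 min. Conditions: 10 nM Pol kappa, 15 min RT compound preincubation, 50 nM substrate final. Controls: enzyme-free buffer wells.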
FEN1 inhibitor = qHTS Assay for the Inhibitors of Human Flap endonuclease 1 (FEN1); P39748; Recombinant FEN1 flap cleavage, fluorescence, 15 min; Potency, µM (titrated, usually from 114 µM), without a hit: at the top dose activity change, negative = inhibition, most hits filed as inhibitors; actives 0.35% (n = 390,000); AID 588795, 2011; note: % is set by controls: 0 for no effect and ±100 for the full control effect; nearly all actives have a fitted effect of over 65% in size
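Potency values derive from four-parameter Hill fits of normalized qHTS data. The reaction used 10 nM FEN1 preincubated 15 min at room temperature with compound, then 50 nM DNA substrate, read at 0 and 15 min.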
WRN helicase inh = qHTS for Inhibitors of WRN Helicase; Bifunctional 3'-5' exonuclease/ATP-dependent helicase WRN (Homo sapiens), Q14191; WRN helicase unwinding, fluorescent forked duplex, kinetic; Potency, µM (top dose mostly 114 µM), without a hit: at the highest dose activity change, negative = inhibition, most hits filed as inhibitors; actives 0.46% (n = 360,000); note: % is set by controls: 0 for no effect and ±100 for the full control effect; nearly all actives have a fitted effect of over 55% in size
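Kinetic red-fluorescence monitoring (525/598 nm) tracks WRN helicase activity after 100 nM fluorophore-quencher forked duplex and 2 mM ATP are added to 20 nM enzyme pretreated 15 min at room temperature with compound.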
POLI inh = qHTS for Inhibitors of Polymerase Iota; DNA polymerase iota (Homo sapiens), Q9UNA4; Pol iota fluorescent replication assay, 10 min; Potency, µM (doses to about 115 µM), without a hit: at the highest dose activity, negative = inhibition, actives largely listed as inhibitors; actives 1% (n = 390,000); AID 588590, 2011
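Fluorescent replication assay read twice, at 0 min and 10 min after adding 50 nM (final) substrate. Enzyme (10 nM) and compounds were first incubated 15 min at room temperature; enzyme-free buffer wells were negative controls.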
Active calls of the source: *; ? = inconclusive; · = no result given; ! = not confirmed by another sample; [ ] = remark or other dose. Calls come from the whole dose curve; as a rule, active = well fitted curve in the direction sought with a large enough effect; inconclusive = small, poorly fitted or top-dose-only effect, or another doubt; inactive = no such curve, though single readings can be large; an effect the other way counts as inactive or inconclusive. Potency is the fitted concentration of half-maximal effect.

SMILES	POLH inh	Pol beta inh	POLK inh	FEN1 inhibitor	WRN helicase inh	POLI inh
O=C(CN1C(=O)S/C(=C\c2ccc(C(=O)O)cc2)C1=O)Nc1ccccc1	-3%	-1%	-8%	19%	0%	-19%
Cc1no[n+]([O-])c1COc1cccc(/C=N/Nc2nncn2N)c1	-17%	?	-11%	-6%	5%[11.6 µM]	20µM*
CCOC(=O)c1ccc(N2CCN(c3ccc(F)cc3)CC2)c(NC(=O)Nc2ccc(CC)cc2)c1	-2%	7%	-10%[60.1 µM]	11%	·	?
CCCSc1nc2c(c(=O)[nH]1)C(c1ccc(O)c(OCC)c1)CC(=O)N2 (stereo unspecified)	-26%	27%	-1%	-6%	·	-4%
Cc1ccc2oc(-c3ccccc3)cc(=O)c2c1	·	·	-9%[19.4 µM]	·	·	·
C=CCn1c(COc2ccccc2-c2ccccc2)nnc1SCC(=O)NC(=O)NCc1ccco1	-10%	-15%	-5%	6%	1%	?
O=C(CSc1nc2ccccc2n1Cc1ccccc1Cl)N/N=C/c1ccccc1C(=O)O	-12%	?	-3%	-21%	-14%	4%
Cc1ccc(-c2nc(=Nc3ccccc3)sn2-c2ccccc2)cc1	·	·	-2%	14%	·	14%
CC(=O)Nc1cc(-c2nc3ccccc3s2)ccc1C	·	-7%	-3%	3%	·	16%
CCCNC(=O)CN1C(=O)c2c(c3ccccc3n2C)C1c1ccc(OC)cc1 (stereo unspecified)	-7%	26%	-7%	-12%	·	-7%
CCC(=O)Nc1cccc(C(=O)/C=C/c2cc(Br)ccc2OC)c1	?	3%	-8%	-20%	-9%[11.6 µM]	56µM*
C=CCn1c(SCC(=O)Nc2nnc(C)s2)nnc1C1CC1	?	25µM*	-33%	-3%	-7%	?
COc1ccc(N2Cc3cccc(C(=O)N4CCOCC4)c3C2=O)cc1	-8%	3%	4%	9%	10%	17%
CC(=O)Nc1ccc(/C(C)=N\NC(=O)c2ccc(-c3ccccc3)cc2)cc1	·	40µM*	·	·	·	·
Cc1cc(C(=O)Nc2cccc([N+](=O)[O-])c2C)cs1	4%	7%	-1%	21%	-4%	-11%
Cn1c(=O)c(-c2ccc(Cl)cc2)nc2cnc(N3CCOCC3)nc21	·	·	-3%[60.1 µM]	·	·	·
C=C1CCN(C(C)C(=O)OCc2cccc(C)c2)S(=O)(=O)c2ccccc21 (stereo unspecified)	·	·	-4%	-18%	·	-6%
COc1cc(Nc2nc(SCC(=O)c3ccc(Br)cc3)nc3ccccc23)cc(OC)c1	?	?	1%[60.1 µM]	2%	·	79µM*
C/C(=N\Nc1nc(-c2ccc(C)cc2C)cs1)c1cc2ccccc2oc1=O	-9%	22µM*	-7%	-9%	-14%	1%
Cc1cc(C)nc(SCC(=O)Nc2ccccc2[N+](=O)[O-])n1	0%	23%	-9%	-6%	-5%	14%
O=C1c2cccnc2C(Nc2cccc(F)c2)N1Cc1ccco1 (stereo unspecified)	-5%	22%	-5%	-3%	2%	-28%
CC(=O)Nc1ccc(NC(=O)c2ccc3c(c2)N(Cc2cccc(Cl)c2)C(=O)c2ccccc2S3=O)cc1 (stereo unspecified)	-15%	-2%	-7%[60.1 µM]	-9%	·	12%
COc1ccccc1C(=O)NC(=O)COC(=O)c1nccnc1N	18µM*	·	-22%	0%	-12%	3%
O=C(NCc1ccco1)c1ccc2c(c1)N(Cc1ccc(Cl)cc1)C(=O)c1ccccc1S2(=O)=O	-11%	15%	-2%	-17%	·	17%
COc1ccc(CCC(=O)N2CCN(S(=O)(=O)c3ccc(C)cc3)CC2)cc1	-14%	·	10%	7%	-4%	-2%
